# Results published in PubChem BioAssay AID1220 (Sanford-Burnham Center for Chemical Genomics, 2008).
# Out of some 190,000 compounds screened, about 1,300 (0.68%) were called active. Rule as the data show it: active = inhibition above about 50%; inactive = the rest. Only a selection was taken, and actives are over-represented in it overall.
# Target: Mannose-6-phosphate isomerase (Homo sapiens) (UniProt P34949)
# Assay: MPI inhibition at elevated mannose 6-phosphate – biochemical, fluorescence intensity, high mannose 6-phosphate, primary screen (AID 1220)
# Details: recombinant PMI enzyme, coupled fluorescence intensity; at 20 µM; hits give high values
# Chain of Mannose-6-phosphate isomerase (Homo sapiens) (P34949 whole entry, looked up): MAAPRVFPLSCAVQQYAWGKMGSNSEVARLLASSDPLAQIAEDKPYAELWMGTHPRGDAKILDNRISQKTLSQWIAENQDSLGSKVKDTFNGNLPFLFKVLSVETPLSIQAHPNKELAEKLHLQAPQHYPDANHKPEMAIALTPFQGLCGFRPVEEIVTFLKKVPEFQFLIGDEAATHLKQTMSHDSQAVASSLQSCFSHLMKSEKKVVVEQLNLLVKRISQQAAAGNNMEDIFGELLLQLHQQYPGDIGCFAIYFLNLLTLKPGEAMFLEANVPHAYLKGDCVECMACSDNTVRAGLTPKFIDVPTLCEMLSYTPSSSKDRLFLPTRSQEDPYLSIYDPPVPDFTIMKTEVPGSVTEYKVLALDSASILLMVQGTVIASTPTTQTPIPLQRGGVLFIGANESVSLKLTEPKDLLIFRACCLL
row,Compound,inhibition
1,CC(=O)Nc1cccc(NC(=O)Nc2ccc(F)cc2F)c1,19.6% (inactive)
2,CCOC(=O)c1cnc2ccc(OCC)cc2c1NCc1ccccc1,43.5% (inactive)
3,CCN1/C(=C/c2ccc3cc(C)ccc3[n+]2CC)Sc2cc(C)ccc21,15% (inactive)
4,CCOC(=O)Cn1c(=O)oc2cc(S(=O)(=O)Nc3ccc(N(CC)CC)cc3C)ccc21,51.2% (active)
5,COc1ccc(OC)c(N=c2ssnc2Cl)c1,67.4% (active)
6,CCCN1C(=O)/C(=C/C=C2\N(CC)c3ccccc3C2(C)C)SC1=S,10.7% (inactive)
7,CCOC(=O)c1ccc(N2C(=O)CC(N3CCOCC3)C2=O)cc1 (stereo not given),-0.3% (inactive)
8,COc1ccc(CNC(=O)c2c(N)n(CCCN3CCOCC3)c3nc4ccccc4nc23)cc1,20.1% (inactive)
9,COc1ccccc1Nc1ccc(N)cc1,23.2% (inactive)
10,CC(C)CC(N=Cc1c(O)c2ccccc2oc1=O)C(=O)O (stereo not given),-10.2% (inactive)
11,CC1CCCCC1N1CN=C(Nc2nc3ccccc3s2)NC1 (stereo not given),8.2% (inactive)
12,CC(=O)NC(CCS(C)(=O)=O)C(=O)Nc1ccccc1C (stereo not given),3.2% (inactive)
13,CCNc1nc(NCC)n2c(SCC(=O)c3ccc(C(C)C)cc3)nnc2n1,-21% (inactive)
14,CCc1ccccc1NC1Nc2cc(C)nn2S1 (stereo not given),27.6% (inactive)
15,C=CCn1c(N)c(C(=O)Nc2ccccc2)c2nc3ccccc3nc21,13.4% (inactive)
16,Cc1ccc2cccc(OCC(=O)c3cc(C)n(Cc4ccco4)c3C)c2n1,20.9% (inactive)
17,COc1ccc(Cn2nnnc2C(c2ccc3ncccc3c2)N2CCN(C3CCCCC3)CC2)cc1 (stereo not given),-3.1% (inactive)
18,CC(=O)Nc1c([N+](=O)[O-])cc2[nH]c(=O)[nH]c2c1[N+](=O)[O-],56.9% (active)
19,Cc1nn(-c2nc3ccccc3s2)c(N)c1-c1ccc(Cl)cc1,-4.7% (inactive)
20,Cc1ccc2c(c1)NC(=O)C(CC(=O)NCCCN1CCN(c3cc(C)ccc3C)CC1)O2 (stereo not given),9.9% (inactive)
21,COC(=O)c1ccccc1NC1=C/C(=N\S(=O)(=O)c2cccs2)c2ccccc2C1=O,-25.4% (inactive)
22,CCn1c(SCC(=O)N/N=C/C=C/c2ccco2)nnc1-c1ccc(OC)cc1,52.6% (active)
23,CN1C(=O)c2ccc(NC(=S)NC(=O)C(C)(C)C)cc2C1=O,8.4% (inactive)
24,O=C(c1ccccc1F)N1CCN(c2ccc([N+](=O)[O-])c3cccnc23)CC1,58.4% (active)

row,Compound,inhibition
1,O=C(O)C1CC=CCC1C(=O)NCCc1csc(-c2ccccc2)n1 (stereo not given),-17.1% (inactive)
2,CCc1ccc(OCC(=O)N(C)CCC#N)c(Br)c1,3.1% (inactive)
3,CCCCc1cc(=O)oc2cc(O)cc(O)c12,64% (active)
4,Cc1cc(NC(=O)CCC(=O)N(CC(=O)NCC2CCCO2)Cc2ccc(F)cc2)no1 (stereo not given),-6.3% (inactive)
5,O=c1c2c3c(sc2nc2n1CCCCC2)C(O)CCC3 (stereo not given),8.9% (inactive)
6,N#Cc1ccc(NC(=O)CN2C(=O)NC(Cc3ccccc3)C2=O)cc1 (stereo not given),3.6% (inactive)
7,O=C(NC(=S)N1CCN(Cc2ccccc2)CC1)c1cccnc1,58.4% (active)
8,O=C(N/N=C\c1cccc([N+](=O)[O-])c1O)C1COc2ccccc2O1 (stereo not given),-15.4% (inactive)
9,CCOC(=O)c1cc2c(ccn2C)n1CC(=O)N1C(C)CCCC1C (stereo not given),52% (active)
10,C=C1C(=O)[C@@]23[C@H](O)C[C@@H]4C(C)(C)CC[C@H](O)[C@@]4(C)[C@@H]2CC[C@@H]1[C@H]3O,3.9% (inactive)
11,CCN(CC)S(=O)(=O)c1ccc(Cl)c(NC(=O)c2ccc(C#N)cc2)c1,-3.1% (inactive)
12,CCOC(=O)c1ccc(Cn2cnc3ccccc3c2=O)cc1,11.7% (inactive)
13,O=C(Cn1cc(C(F)(F)F)cc(Cl)c1=O)Nc1cc(Cl)cc(Cl)c1,13.7% (inactive)
14,CCN1CCN(c2cc(C)c3cc(NC(=S)NCCCN4CCc5ccccc5C4)ccc3n2)CC1,27.2% (inactive)
15,Cc1ccc(Nc2nc(-c3c(C)nc4ccccn34)cs2)cc1,57.1% (active)
16,Cc1ccc2cccc(NC(=O)C(F)(F)F)c2n1,9.3% (inactive)
17,CC1(C(=O)O)Sc2[nH]c(=O)sc2C2c3ccccc3OC(=O)C21 (stereo not given),14.1% (inactive)
18,CCOC(=O)C(Cc1c(F)cccc1Cl)c1ccno1 (stereo not given),-11.3% (inactive)
19,COc1ccc(C(=O)OCC(=O)c2ccc(C3CCCCC3)cc2)cc1,9.2% (inactive)
20,COc1ccc(S(=O)(=O)/N=C2/C=CC(=O)C(C)=C2C)cc1,43.8% (inactive)
21,O=C(O)CCCN1C(=O)/C(=C\c2ccco2)SC1=S,60.3% (active)
22,O=C1c2ccccc2C(Nc2ccc3c(c2)OCCO3)N1Cc1ccco1 (stereo not given),0.2% (inactive)
23,O=c1[nH]c2cc3c(cc2cc1C(c1nnnn1C1CCCC1)N1CCCc2ccccc21)OCCO3 (stereo not given),27.2% (inactive)
24,CC(Nc1ccccc1)C(=O)Nc1ccc(F)cc1 (stereo not given),-11.4% (inactive)

row,Compound,inhibition
1,O=C(CC1Nc2ccccc2NC1=O)NCCCN1CCCCCC1 (stereo not given),0.7% (inactive)
2,C=CCSc1nnc(-c2ccc([N+](=O)[O-])cc2)o1,-2.9% (inactive)
3,COc1cc2nc3c4ccccc4n(CC#N)c3nc2cc1OC,-0.4% (inactive)
4,Cc1nc2sccn2c1-c1csc(NCc2ccccc2)n1,34.1% (inactive)
5,CCOC(=O)c1sc(NC(C)=O)c(C(=O)OCC)c1C,7.7% (inactive)
6,O=C(NC1CCCCC1)Oc1cccc2ccccc12,61.4% (active)
7,Clc1ccccc1Cc1noc(CN2CCCCC2CCc2ccccn2)n1 (stereo not given),16.4% (inactive)
8,CCOc1cc([C@@H]2C[C@H]3CN(c4ccccc4)C(=O)[C@]34CCCN24)ccc1OC,57.1% (active)
9,Brc1ccc2[nH]ncc2c1,-2.5% (inactive)
10,CCCCCCn1c(N)c(C#N)c2ccc([N+](=O)[O-])cc2c1=O,63.1% (active)
11,CC1=CC(=NOC(=O)c2cccc([N+](=O)[O-])c2)C=C(C)C1=O,19.6% (inactive)
12,C=CCc1cccc(/C=N/NC(=O)CNc2ccccc2OC)c1O,-20.8% (inactive)
13,CCOC(=O)c1cn2ccc(C)cc2n1,10% (inactive)
14,O=C(NC1CC1)c1cc(Cl)ccc1[N+](=O)[O-],12.7% (inactive)
15,Cc1cccc(OCC(=O)N/N=C\c2cn(C)c3ccccc23)c1,-0.8% (inactive)
16,COc1ccc(Nc2n[nH]c(N)c2C(N)=O)cc1,1.4% (inactive)
17,CC(=O)C(=Nc1ccccc1Cl)NNc1ccc(Cl)cc1,-52.8% (inactive)
18,O=C(O)c1ccc(CSCc2ccco2)cc1,4.1% (inactive)
19,CCOC(=O)N/N=C1\CC(C)CC(C)(C)C1 (stereo not given),4.2% (inactive)
20,COc1cc(C=C2C(=O)c3ccccc3C2=O)cc(OC)c1OC,-22.9% (inactive)
21,c1ccc(CN2CCN(C3=Nc4cccc5cccc3c45)CC2)cc1,21.9% (inactive)
22,O=S(=O)(Nc1nc2ccccc2nc1Cl)c1ccc(Cl)cc1,-2.7% (inactive)
23,Cc1ccc2ncccc2c1[N+](=O)[O-],9.7% (inactive)
24,COc1ccc(CC(NC(C)=O)C(=O)NC2CCN(S(=O)(=O)c3ccccc3)CC2)cc1OC (stereo not given),4.4% (inactive)

row,Compound,inhibition
1,COc1ccc2c(c1)-c1nc(NC(=O)c3ccco3)sc1CC2,32.9% (inactive)
2,Oc1ccc(CCC2CCCCN2Cc2nc(C3CC3)no2)cc1 (stereo not given),5.5% (inactive)
3,CCOc1ccc(S(=O)(=O)n2cc(F)c(=O)[nH]c2=O)cc1,11.2% (inactive)
4,CC(C)(C)c1ccc(C(=O)NNc2cc(N3CCCCC3)nc(N3CCCCC3)n2)cc1,18.1% (inactive)
5,COC(=O)C1=C(C)N(CCc2ccc(OC)c(OC)c2)C(=O)/C1=C\c1ccc(O)cc1,6% (inactive)
6,O=c1c2ccccc2nc(-c2cccs2)n1-c1cccc2ccccc12,-3.7% (inactive)
7,O=C(NCc1ccc(/C=c2\sc3n(c2=O)CCN=3)o1)C(=O)Nc1ccccc1,50.9% (active)
8,COCc1cc([C@@H]2C[C@H]3CN(c4ccccc4)C(=O)[C@]34CCCN24)ccc1OC,13.6% (inactive)
9,COc1ccc(N)c2c1OCCC2=O,59.8% (active)
10,CCc1cc(C(=O)Cc2cnn(-c3ccccc3)c2)c(O)cc1O,15.5% (inactive)
11,C=CCNC1=C(Cl)C(=O)c2ccccc2C1=O,38.6% (inactive)
12,CCN(CC)Cc1cc(O)c(CN(CC)CC)cc1O,54.7% (active)
13,CN(C)CC/C=C1/c2ccccc2Sc2c(O)cc(Cl)cc21,50% (active)
14,Cc1[nH]c(=O)c(C#N)cc1-c1ccccc1,10.3% (inactive)
15,CCN(CC)c1ccc(C=Nc2ccc(C)cc2C)c(O)c1,36.9% (inactive)
16,CCCCNC(=S)Nc1ccccc1F,59% (active)
17,CN=c1scc(-c2ccccc2F)n1/N=C/c1ccc[nH]1,-2.3% (inactive)
18,COCCNC(=O)/C(C#N)=C/c1cc(Br)c(O)c(OC)c1,15.5% (inactive)
19,O=[N+]([O-])c1ccc(N2CCOCC2)cc1N1CCCCC1,-3.2% (inactive)
20,COC(=O)c1ccc2c(=O)n(CC3CCCO3)c(SCC(=O)NCCc3ccc(S(N)(=O)=O)cc3)nc2c1 (stereo not given),-2.9% (inactive)
21,CSc1nsc(/C=C/Nc2ccc(O)cc2C)c1C#N,65.8% (active)
22,O=S(=O)(Nc1nc2ccccc2nc1Cl)c1ccccc1,-6.6% (inactive)
23,COC(=O)C1=C(C)NC(=O)/C1=C\c1cc(C)n(-c2ccccc2F)c1C,-51.3% (inactive)
